According to ChEMBL document CHEMBL3433997, “St. Jude Leishmania screening dataset” (2016):

Tests used:
Assay type in all cases: functional
[1] = biological target: Solute carrier family 2, facilitated glucose transporter member 1 (Homo sapiens) (UniProt P11166); experiment: ST_JUDE_LEISH: Cytotoxicity at 2uM final concentration against transgenic Leishmania Mexicana promastigotes LmGLUT1 that are glucose transport deficient and complemented with the human glucose transporter GLUT1. Activity is measured by DNA content using SYBR green in vitro
[2] = biological target: Hexose transporter 1 (Plasmodium falciparum) (UniProt O97467); experiment: ST_JUDE_LEISH: Cytotoxicity at 2uM final concentration against transgenic Leishmania Mexicana promastigotes LmPfHT that are glucose transport deficient and complemented with the Plasmodium falciparum hexose transporter. Activity is measured by DNA content using SYBR green in vitro
[3] = biological target: Glucose transporter (Leishmania mexicana) (UniProt O61059); experiment: ST_JUDE_LEISH: Cytotoxicity at 2uM final concentration against transgenic Leishmania Mexicana promastigotes LmGT2 that are glucose transport deficient and complemented with the L. Mexicana glucose transporter 2. Activity is measured by DNA content using SYBR green in vitro

Sequence of Solute carrier family 2, facilitated glucose transporter member 1 (Homo sapiens) (P11166 whole entry): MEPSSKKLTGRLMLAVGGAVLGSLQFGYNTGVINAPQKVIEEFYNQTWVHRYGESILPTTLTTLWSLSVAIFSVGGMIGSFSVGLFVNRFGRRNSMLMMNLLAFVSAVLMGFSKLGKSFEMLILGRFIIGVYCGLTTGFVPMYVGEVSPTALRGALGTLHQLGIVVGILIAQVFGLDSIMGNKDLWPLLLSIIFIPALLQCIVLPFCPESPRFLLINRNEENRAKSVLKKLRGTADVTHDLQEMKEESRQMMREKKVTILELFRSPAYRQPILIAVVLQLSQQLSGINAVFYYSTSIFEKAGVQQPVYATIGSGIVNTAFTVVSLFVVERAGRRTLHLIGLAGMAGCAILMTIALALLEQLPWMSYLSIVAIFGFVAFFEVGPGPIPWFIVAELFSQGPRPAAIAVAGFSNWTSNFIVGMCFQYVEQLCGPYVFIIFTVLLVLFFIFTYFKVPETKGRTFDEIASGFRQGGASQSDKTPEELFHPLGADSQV

Q: What does the source list for `CCN(CCNc1nc(NCCc2cnc[nH]2)nc(N(CCC#N)Cc2ccccc2)n1)c1cccc(C)c1`?
A: inhibition [1]: 12.1%; inhibition [2]: 12.8%; inhibition [3]: 6.78%

Q: With `COc1ccc(C=C2SC(=N)N(c3ccccc3OC)C2=O)cc1` as the compound, how does the inhibition [1] read?
A: Its inhibition is 6.44%.

Q: And the inhibition [2]?
A: The inhibition was 5.54%.

Q: What about the inhibition [3] of the same compound?
A: Its inhibition is 6.86%.

Q: Which results are given for `COc1ccc2nccc([C@@H](O)CN3CCC(NCc4cc5ccc(Cl)cc5[nH]4)CC3)c2c1`?
A: inhibition [1]: 9.64%; inhibition [2]: 12.1%; inhibition [3]: 4.6%

Q: Which inhibition [1] does the source give for `Cc1ccc(-c2cncc(-c3cc(NC4CCN(Cc5ccccc5)CC4)nc(-c4ccccc4)n3)c2)cc1` here?
A: The inhibition was 2.11%.

Q: What about the inhibition [2] of the same compound?
A: Its inhibition is 2.36%.

Q: What about the inhibition [3] of the same compound?
A: Its inhibition is 1.96%.

Q: What does the source list for `CCCN1CCN(CCCNC(=O)c2cc3c(-c4ccc(Cl)cc4)nn(C)c3s2)CC1`?
A: inhibition [1]: 18.3%; inhibition [2]: 17.4%; inhibition [3]: 10.2%

Q: `Cc1ccc2[nH]c(C)c(Br)c(=O)c2c1` was tested. Which inhibition [1] did it give?
A: Its inhibition is -1%.

Q: And the inhibition [2]?
A: The inhibition was -2.07%.

Q: What about the inhibition [3] of the same compound?
A: Its inhibition is -3.38%.

Q: With `C=CCc1cccc(C)c1OCCCON1C(=N)N=C(N)NC1(C)C` as the compound, how does the inhibition [1] read?
A: Its inhibition is 1.09%.

Q: What about the inhibition [2] of the same compound?
A: Its inhibition is 2.76%.

Q: What about the inhibition [3] of the same compound?
A: The inhibition was 1.9%.

Q: Which results are given for `Cc1ccc(S(=O)(=O)N(C)c2ccccc2C(=O)Nc2ccccc2Oc2ccccc2)cc1`?
A: inhibition [1]: -0.78%; inhibition [2]: -0.51%; inhibition [3]: -3.37%

Q: With `COc1ccc(CNC2CCN(C)CC2)cc1-c1ccc(S(=O)(=O)NCC2CCCO2)s1` (centres undefined) as the compound, how does the inhibition [1] read?
A: The inhibition was 3.99%.

Q: And the inhibition [2]?
A: Its inhibition is 4.98%.

Q: And the inhibition [3]?
A: The inhibition was 5.52%.

Q: Which inhibition [1] does the source give for `Clc1ncccc1-c1nc(NCCC(c2ccccc2)c2ccccc2)no1` here?
A: The inhibition was 4.29%.

Q: What about the inhibition [2] of the same compound?
A: The inhibition was 2.24%.

Q: And the inhibition [3]?
A: The inhibition was 2.64%.

Q: With `CC(C)CCNc1nc2ccccc2nc1Nc1cccc(C(F)(F)F)c1` as the compound, how does the inhibition [1] read?
A: The inhibition was 2.21%.

Q: And the inhibition [2]?
A: The inhibition was 3.55%.

Q: And the inhibition [3]?
A: The inhibition was 2.32%.

Q: For `CN(C)c1ccc(NC2=NC(N)=NC(C)(C)N2)cc1`, which inhibition [1] is on record?
A: The inhibition was 0.38%.

Q: And the inhibition [2]?
A: Its inhibition is 1.5%.

Q: And the inhibition [3]?
A: The inhibition was 0.7%.

Q: What does the source list for `CC1CCCN(c2ccc(NC(=O)c3cccs3)cc2[N+](=O)[O-])C1` (centres undefined)?
A: inhibition [1]: 1.22%; inhibition [2]: 1.19%; inhibition [3]: -1.43%
